In publication PMC8384837, “Expanding the binding specificity for RNA recognition by a PUF domain”:

What was measured:
Test in all cases: yeast three-hybrid, YBZ-1, SC-Leu-His + 0.5 mM 3-AT, 4 days
Conditions in all cases: tags: N-Gal4 AD-HA kept; label: inside an RPR1-promoter hybrid RNA with tandem MS2 sites; ssRNA
PUM1 PUF domain R5-GRA = PUM1 PUF domain R5-GRA (Homo sapiens, UniProt Q14671 828-1176, C1007G;Q1011A)
Method in brief: (§1)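 The interaction score is the log change in variant frequency from input to selection. Scores were computed in log2 with a pseudocount of 1 for absent variants, using Illumina sequencing of PCR-amplified repeat regions. The input came from four days on SC-Leu and the selection from four days on SC-Leu-His + 0.5 mM 3-AT. The cells were strain YBZ-1 (LexA–MS2 coat fusion, HIS3 reporter) co-expressing Pumilio-1 PUF domain libraries and matching RNA elements from a centromeric plasmid.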

PUM1 PUF domain R5-DWA = PUM1 PUF domain R5-DWA (Homo sapiens, UniProt Q14671 828-1176, C1007D;R1008W;Q1011A)
Method in brief: as §1

PUM1 PUF domain R5-GHA = PUM1 PUF domain R5-GHA (Homo sapiens, UniProt Q14671 828-1176, C1007G;R1008H;Q1011A)
Method in brief: as §1

PUM1 PUF domain R5-RDK = PUM1 PUF domain R5-RDK (Homo sapiens, UniProt Q14671 828-1176, C1007R;R1008D;Q1011K)
Method in brief: as §1

PUM1 PUF domain R8-KFN = PUM1 PUF domain R8-KFN (Homo sapiens, UniProt Q14671 828-1176, N1122K;Y1123F;Q1126N)
Method in brief: as §1

PUM1 PUF domain R8-RFF = PUM1 PUF domain R8-RFF (Homo sapiens, UniProt Q14671 828-1176, N1122R;Y1123F;Q1126F)
Method in brief: as §1

PUM1 PUF domain R8-KKG = PUM1 PUF domain R8-KKG (Homo sapiens, UniProt Q14671 828-1176, N1122K;Y1123K;Q1126G)
Method in brief: as §1

PUM1 PUF domain R8-KKT = PUM1 PUF domain R8-KKT (Homo sapiens, UniProt Q14671 828-1176, N1122K;Y1123K;Q1126T)
Method in brief: as §1

PUM1 PUF domain R1-CGE = PUM1 PUF domain R1-CGE (Homo sapiens, UniProt Q14671 828-1176, S863C;R864G;Q867E)
Method in brief: as §1

PUM1 PUF domain R4-VYG = PUM1 PUF domain R4-VYG (Homo sapiens, UniProt Q14671 828-1176, N971V;H972Y;Q975G)
Method in brief: as §1

PUM1 PUF domain R5-GRF = PUM1 PUF domain R5-GRF (Homo sapiens, UniProt Q14671 828-1176, C1007G;Q1011F)
Method in brief: as §1

PUM1 PUF domain R5-TRH = PUM1 PUF domain R5-TRH (Homo sapiens, UniProt Q14671 828-1176, C1007T;Q1011H)
Method in brief: as §1

PUM1 PUF domain R5-DFD = PUM1 PUF domain R5-DFD (Homo sapiens, UniProt Q14671 828-1176, C1007D;R1008F;Q1011D)
Method in brief: as §1

PUM1 PUF domain R5-GHG = PUM1 PUF domain R5-GHG (Homo sapiens, UniProt Q14671 828-1176, C1007G;R1008H;Q1011G)
Method in brief: as §1

PUM1 PUF domain R7-RPE = PUM1 PUF domain R7-RPE (Homo sapiens, UniProt Q14671 828-1176, S1079R;N1080P)
Method in brief: as §1

PUM1 PUF domain R7-VTR = PUM1 PUF domain R7-VTR (Homo sapiens, UniProt Q14671 828-1176, S1079V;N1080T;E1083R)
Method in brief: as §1

PUM1 PUF domain R7-RVT = PUM1 PUF domain R7-RVT (Homo sapiens, UniProt Q14671 828-1176, S1079R;N1080V;E1083T)
Method in brief: as §1

PUM1 PUF domain R3-APK = PUM1 PUF domain R3-APK (Homo sapiens, UniProt Q14671 828-1176, C935A;R936P;Q939K)
Method in brief: as §1

PUM1 PUF domain R5-EFD = PUM1 PUF domain R5-EFD (Homo sapiens, UniProt Q14671 828-1176, C1007E;R1008F;Q1011D)
Method in brief: as §1

PUM1 PUF domain R5-CHQ = PUM1 PUF domain R5-CHQ (Homo sapiens, UniProt Q14671 828-1176, R1008H)
Method in brief: as §1

PUM1 PUF domain R5-GRA, sequence (Q14671 828-1176 C1007G/Q1011A): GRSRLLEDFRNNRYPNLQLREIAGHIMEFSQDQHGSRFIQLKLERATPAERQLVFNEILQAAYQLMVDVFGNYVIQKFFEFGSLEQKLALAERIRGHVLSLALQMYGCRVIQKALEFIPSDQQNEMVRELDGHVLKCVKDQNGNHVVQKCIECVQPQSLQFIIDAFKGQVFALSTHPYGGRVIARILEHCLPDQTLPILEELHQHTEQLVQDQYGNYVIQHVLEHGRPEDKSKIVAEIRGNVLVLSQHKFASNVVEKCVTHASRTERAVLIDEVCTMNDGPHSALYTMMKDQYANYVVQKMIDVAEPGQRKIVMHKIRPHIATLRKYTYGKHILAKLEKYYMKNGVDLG
PUM1 PUF domain R5-DFD, sequence (Q14671 828-1176 C1007D/R1008F/Q1011D): as the sequence (Q14671 828-1176 C1007G/Q1011A) above, with G180D, R181F, A184D counted along it
PUM1 PUF domain R8-KFN, sequence (Q14671 828-1176 N1122K/Y1123F/Q1126N): as the sequence (Q14671 828-1176 C1007G/Q1011A) above, with G180C, A184Q, N295K, Y296F, Q299N counted along it
PUM1 PUF domain R5-TRH, sequence (Q14671 828-1176 C1007T/Q1011H): as the sequence (Q14671 828-1176 C1007G/Q1011A) above, with G180T, A184H counted along it
PUM1 PUF domain R5-GRF, sequence (Q14671 828-1176 C1007G/Q1011F): as the sequence (Q14671 828-1176 C1007G/Q1011A) above, with A184F counted along it
PUM1 PUF domain R5-GHG, sequence (Q14671 828-1176 C1007G/R1008H/Q1011G): as the sequence (Q14671 828-1176 C1007G/Q1011A) above, with R181H, A184G counted along it
PUM1 PUF domain R8-RFF, sequence (Q14671 828-1176 N1122R/Y1123F/Q1126F): as the sequence (Q14671 828-1176 C1007G/Q1011A) above, with G180C, A184Q, N295R, Y296F, Q299F counted along it
PUM1 PUF domain R7-VTR, sequence (Q14671 828-1176 S1079V/N1080T/E1083R): as the sequence (Q14671 828-1176 C1007G/Q1011A) above, with G180C, A184Q, S252V, N253T, E256R counted along it
PUM1 PUF domain R3-APK, sequence (Q14671 828-1176 C935A/R936P/Q939K): as the sequence (Q14671 828-1176 C1007G/Q1011A) above, with C108A, R109P, Q112K, G180C, A184Q counted along it
PUM1 PUF domain R7-RPE, sequence (Q14671 828-1176 S1079R/N1080P): as the sequence (Q14671 828-1176 C1007G/Q1011A) above, with G180C, A184Q, S252R, N253P counted along it
PUM1 PUF domain R8-KKG, sequence (Q14671 828-1176 N1122K/Y1123K/Q1126G): as the sequence (Q14671 828-1176 C1007G/Q1011A) above, with G180C, A184Q, N295K, Y296K, Q299G counted along it
PUM1 PUF domain R7-RVT, sequence (Q14671 828-1176 S1079R/N1080V/E1083T): as the sequence (Q14671 828-1176 C1007G/Q1011A) above, with G180C, A184Q, S252R, N253V, E256T counted along it
PUM1 PUF domain R1-CGE, sequence (Q14671 828-1176 S863C/R864G/Q867E): as the sequence (Q14671 828-1176 C1007G/Q1011A) above, with S36C, R37G, Q40E, G180C, A184Q counted along it

Question: Which results are given for “GGCUAGAACUAGUGGAUCCCCCGGCGCCCGGCGGCUCGAGCCCGGGUAAGUGUGAAUAGUCUGCAUGCCGCCGGGCGCCAUGCCUGCAGGUCGACUCUAGAAAACAUG”?
Answer: binding signal (PUM1 PUF domain R5-GRA): 1.36 log2 enrichment (interaction score); binding signal (PUM1 PUF domain R5-DWA): 4.75 log2 enrichment (interaction score); binding signal (PUM1 PUF domain R5-GHA): 3.2 log2 enrichment (interaction score); binding signal (PUM1 PUF domain R5-RDK): 4.56 log2 enrichment (interaction score)

Question: Which results are given for “GGCUAGAACUAGUGGAUCCCCCGGCGCCCGGCGGCUCGAGCCCGGGUAAGCGUAAAUAGUCUGCAUGCCGCCGGGCGCCAUGCCUGCAGGUCGACUCUAGAAAACAUG”?
Answer: binding signal (PUM1 PUF domain R8-KFN): 2.26 log2 enrichment (interaction score); binding signal (PUM1 PUF domain R8-RFF): 5.12 log2 enrichment (interaction score); binding signal (PUM1 PUF domain R8-KKG): 2.43 log2 enrichment (interaction score); binding signal (PUM1 PUF domain R8-KKT): 3.48 log2 enrichment (interaction score)

Question: With “GGCUAGAACUAGUGGAUCCCCCGGCGCCCGGCGGCUCGAGCCCGGGUAAGUGUAAAUGGUCUGCAUGCCGCCGGGCGCCAUGCCUGCAGGUCGACUCUAGAAAACAUG” as the sequence, how does the binding signal (PUM1 PUF domain R1-CGE) read?
Answer: 3.82 log2 enrichment (interaction score)

Question: Which binding signal (PUM1 PUF domain R4-VYG) does the source give for “GGCUAGAACUAGUGGAUCCCCCGGCGCCCGGCGGCUCGAGCCCGGGUAAGUGUAGAUAGUCUGCAUGCCGCCGGGCGCCAUGCCUGCAGGUCGACUCUAGAAAACAUG” here?
Answer: 5.26 log2 enrichment (interaction score)

Question: Which binding signal (PUM1 PUF domain R5-GRF) does the source give for “GGCUAGAACUAGUGGAUCCCCCGGCGCCCGGCGGCUCGAGCCCGGGUAAGUGUUAAUAGUCUGCAUGCCGCCGGGCGCCAUGCCUGCAGGUCGACUCUAGAAAACAUG” here?
Answer: 3.3 log2 enrichment (interaction score)

Question: What about the binding signal (PUM1 PUF domain R5-TRH) of the same sequence?
Answer: 4.41 log2 enrichment (interaction score)

Question: And the binding signal (PUM1 PUF domain R5-GRA)?
Answer: 2.93 log2 enrichment (interaction score)

Question: And the binding signal (PUM1 PUF domain R5-DWA)?
Answer: 5.07 log2 enrichment (interaction score)

Question: And the binding signal (PUM1 PUF domain R5-GHA)?
Answer: 2.33 log2 enrichment (interaction score)

Question: What does the source list for “GGCUAGAACUAGUGGAUCCCCCGGCGCCCGGCGGCUCGAGCCCGGGUAAGUGUCAAUAGUCUGCAUGCCGCCGGGCGCCAUGCCUGCAGGUCGACUCUAGAAAACAUG”?
Answer: binding signal (PUM1 PUF domain R5-DFD): 2.82 log2 enrichment (interaction score); binding signal (PUM1 PUF domain R5-GHG): 2.77 log2 enrichment (interaction score); binding signal (PUM1 PUF domain R5-DWA): 2.25 log2 enrichment (interaction score)

Question: For “GGCUAGAACUAGUGGAUCCCCCGGCGCCCGGCGGCUCGAGCCCGGGUAAGUUUAAAUAGUCUGCAUGCCGCCGGGCGCCAUGCCUGCAGGUCGACUCUAGAAAACAUG”, which binding signal (PUM1 PUF domain R7-RPE) is on record?
Answer: 3.87 log2 enrichment (interaction score)

Question: What about the binding signal (PUM1 PUF domain R7-VTR) of the same sequence?
Answer: 3.74 log2 enrichment (interaction score)

Question: And the binding signal (PUM1 PUF domain R7-RVT)?
Answer: 2.57 log2 enrichment (interaction score)

Question: For “GGCUAGAACUAGUGGAUCCCCCGGCGCCCGGCGGCUCGAGCCCGGGUAAGUGUAAUUAGUCUGCAUGCCGCCGGGCGCCAUGCCUGCAGGUCGACUCUAGAAAACAUG”, which binding signal (PUM1 PUF domain R3-APK) is on record?
Answer: 4.11 log2 enrichment (interaction score)

Question: For “GGCUAGAACUAGUGGAUCCCCCGGCGCCCGGCGGCUCGAGCCCGGGUAAGUGUAAAUAGUCUGCAUGCCGCCGGGCGCCAUGCCUGCAGGUCGACUCUAGAAAACAUG”, which binding signal (PUM1 PUF domain R5-GRF) is on record?
Answer: 1.75 log2 enrichment (interaction score)

Question: What about the binding signal (PUM1 PUF domain R5-DFD) of the same sequence?
Answer: 3.03 log2 enrichment (interaction score)

Question: What about the binding signal (PUM1 PUF domain R8-KFN) of the same sequence?
Answer: 2.9 log2 enrichment (interaction score)

Question: And the binding signal (PUM1 PUF domain R5-TRH)?
Answer: 5.68 log2 enrichment (interaction score)

Question: And the binding signal (PUM1 PUF domain R5-GHG)?
Answer: 3.84 log2 enrichment (interaction score)

Question: What about the binding signal (PUM1 PUF domain R5-GRA) of the same sequence?
Answer: 2.95 log2 enrichment (interaction score)

Question: And the binding signal (PUM1 PUF domain R5-EFD)?
Answer: 4.36 log2 enrichment (interaction score)

Question: And the binding signal (PUM1 PUF domain R5-DWA)?
Answer: 1.76 log2 enrichment (interaction score)

Question: And the binding signal (PUM1 PUF domain R5-GHA)?
Answer: 3.68 log2 enrichment (interaction score)

Question: And the binding signal (PUM1 PUF domain R5-CHQ)?
Answer: 2.46 log2 enrichment (interaction score)
